Experimental data taken from PubChem BioAssay (NCATS).
“And” between values parts separate entries of the source, which are not always exact repeats. Equal values may be shown once. Records with an inconclusive call do not appear. The source made the active and inactive calls. Unless noted, calls follow the shape of the dose curve; as a rule, active = well fitted curve in the direction sought with a large enough effect; inconclusive = small, poorly fitted or top-dose-only effect, or another doubt; inactive = no such curve, though single readings can be large; an effect the other way counts as inactive or inconclusive.

Tests used:
[1] = Primary qHTS for inhibitors of nuclear receptor binding SET domain protein 2 (NSD2) in an isogenic RCH-ACV NSD2 p.E1099K mutant (9B) (AID 1645876); also: potency is read from the fitted curve at half-maximal effect; nearly all actives have a fitted effect of over 70% in size
[2] = Primary qHTS for inhibitors of nuclear receptor binding SET domain protein 2 (NSD2) in an RCH-ACV wild type WT cells (2C) (AID 1645877); also: potency is read from the fitted curve at half-maximal effect; nearly all actives have a fitted effect of over 70% in size
[3] = molecular target: Glutathione peroxidase 1 (Homo sapiens) (UniProt P07203); assay: Primary qHTS Assay for Inhibitors of Recombinant Selenoprotein Glutathione Peroxidase 1 (GPX1) (AID 1845191); also: nearly all actives have a fitted effect of over 65% in size
Method in brief: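 GR-coupled assay: compounds preincubated 30 min at room temperature with GPX1, then reaction started with CHP; final 10 nM GPX1, 1 mM GSH, 0.5 mM CHP, 0.5 mM NADPH, 100 nM GR, 0.01% BSA, pH 7.5 Tris buffer. NADPH fluorescence (340/450 nm) read at 0 and 15 min.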

[4] = molecular target: Phospholipid hydroperoxide glutathione peroxidase GPX4 (Homo sapiens) (UniProt P36969); assay: Primary qHTS Assay for Inhibitors of Recombinant Selenoprotein Glutathione Peroxidase 4 (GPX4) (AID 1845192); conditions: outcome: dose series up to 50 µM unless noted; also: % is scaled to controls: 0 for no effect and ±100 for the full control effect; nearly all actives have a fitted effect of over 65% in size
Method in brief: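 GR-coupled assay: recombinant GPX4 preincubated 30 min with compound at room temperature; final 200 nM GPX4, 1 mM GSH, 0.5 mM cumene hydroperoxide, 0.5 mM NADPH, 100 nM GR, 0.01% BSA, pH 7.5 Tris. NADPH fluorescence (340/450 nm) read at 0 and 15 min.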

[5] = qHTS drug screen for cell cycle checkpoint inhibitors in PARPi-resistant BRCA-mutant ovarian cancer cell lines. (AID 1963452; calls by dose curve; also: potency is read from the fitted curve at half-maximal effect); conditions: PEO1/OlaR viability, CellTiter-Glo luminescence, 96 h; for Z-AUC: stronger effect = lower value
Method in brief: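 PEO1, PEO4 and PEO1/OlaR ovarian cancer cells, 600 per well, exposed 96 h at 37C to a dilution series. Viability read by CellTiter-Glo luminescence, normalized to DMSO and empty wells; activity summarized as Z-AUC.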

[6] = qHTS assay to identify inhibitors of the type 1 interferon - major histocompatibility complex class I in skeletal muscle: Counter screen cell viability and HiBit confirmation (AID 1347412); conditions: iHSKM muscle cells + IFN-b, HiBiT or CellTiter-Glo, 24 h; for activity change, negative = inhibition: at 45.9 µM (top of the series); also: potency is read from the fitted curve at half-maximal effect; as to activity change, negative = inhibition: % is scaled to controls: 0 for no effect and ±100 for the full control effect; as to all read-outs here: nearly all actives have a fitted effect of over 60% in size
Method in brief: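 After 24 h with human IFN-beta (4 ng/ml) and compound titrations (top 46 uM final, 1:3, 12 points), HLA-B HiBit myoblasts were lysed for either Nano-Glo HiBiT luminescence or CellTiter Glo viability on paired plates.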

[7] = Validation of Assay for Modulators of Lamin A Splicing (AID 1459; active = well fitted curve in the direction sought with a large enough effect in the signal ratio; the % refers to the signal ratio;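 also: cells exposed to compound for two days before reading; 0% is about no effect; ratio rise marks activators and ratio drop marks inhibitors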)
Method in brief: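 Splicing correction read as GFP (500-530 nm) over DsRed2 (575-640 nm) object intensity after 48 h compound exposure of reporter HeLa S3 clones (600 cells/well, 2% FBS medium); ancitabine and cycloheximide titrations, 0.5% DMSO as vehicle.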

[8] = qHTS Assay for Lipid Storage Modulators (AID 1519; calls by dose curve; as to activity change, negative = inhibition: % is scaled to controls: 0 for no effect and ±100 for the full control effect); conditions: Drosophila S3 cells, BODIPY lipid droplet/cell ratio, laser cytometry, cells loaded with oleic acid; for activity change, negative = inhibition: at 57.5 µM (top of the series)
Method in brief: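 Cells seeded at 5,000 per well were treated with compounds over a concentration series and loaded with oleic acid (400 uM, as added). Lipid droplet fluorescence (488 nm excitation, 500-530 nm channel) was read by laser-scanning cytometry and normalized to 20 uM Triacsin C.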

[9] = molecular target: DNA repair nuclease/redox regulator APEX1 (Homo sapiens) (UniProt P27695); assay: qHTS Validation Assay for Inhibitors of the Human Apurinic/apyrimidinic Endonuclease 1 (APE1) (AID 1705;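 also: TAMRA fluorescence gain over two minutes as APE1 cuts a quenched THF abasic duplex; % is scaled to controls: 0 for no effect and ±100 for the full control effect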)
Method in brief: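 Activity read as rising fluorescence (598 nm emission, 525 nm excitation) from incision of a TAMRA/BHQ-2 duplex carrying a THF abasic site (50 nM). Compound and enzyme sat 15 min at RT before substrate start; signal change between first and third 60-s reads.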

[10] = Counterscreen for APE1 Inhibitors: Fluorescent Dye Displacement Validation Assay (AID 1707);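 also: plate controls were ThO with dsDNA and no compound for no effect and ThO without dsDNA for full effect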
Method in brief: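 Assay buffer: Tris-HCl pH7.5 with 50mM NaCl, 2 mM MgCl2, 0.01% Tween-20. Dye 250 nM, duplex 50 nM final. Readout: decrease in ThO endpoint fluorescence, 480 nm excitation, 540 nm emission.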

[11] = molecular target: Endonuclease 4 (Escherichia coli (strain K12)) (UniProt P0A6C1); assay: Counterscreen for APE1 Inhibitors: qHTS Validation Assay for Inhibitors of Endonuclease IV (AID 1708); also: % is scaled to controls: 0 for no effect and ±100 for the full control effect
Method in brief: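 E. coli EndoIV at 2 nM final, preincubated 15 min at room temperature with compound, then 50 nM TAMRA/BHQ-2 THF abasic-site duplex added. Buffer: 50 mM Tris-HCl pH 7.5, 50 mM NaCl, 2 mM MgCl2, 1 mM DTT, 0.01% Tween-20. Kinetic fluorescence increase, third minus first read.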

[12] = molecular target: ATP-dependent DNA helicase Q1 (Homo sapiens) (UniProt P46063); assay: qHTS Validation Assay for Inhibitors of RecQ-Like Dna Helicase 1 (RECQ1) (AID 2353);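 also: plate controls were DMSO vehicle for no effect and enzyme-free control for full effect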
Method in brief: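 50 nM RECQ1T1 preincubated 15 min with compound in Tris pH 8.0 buffer with MgCl2, DTT, Tween-20 and 2.5 ug/ml poly(dI-dC); started with 200 nM TAMRA/BHQ-2 forked duplex and 2 mM ATP. Unwinding read as fluorescence (525/598 nm), two reads 2 h apart.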

[13] = Validation screen for small molecules that induce DNA re-replication in MCF 10A normal breast cells (AID 463097); also: 0% is about no effect; nearly all actives have a fitted effect of over 60% in size
Method in brief: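 Read-out is Hoechst total nuclear intensity by fluorescence scanning imager, flagging increased high-DNA-content nuclei. Compounds were incubated with MCF 10A cells for 48 hr (37 C, 5% CO2) before 40 min staining.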

[14] = Quantitative high throughput screen for delayed death inhibitors of the malarial parasite plastid, 96 hour incubation (AID 488745); also: nearly all actives have a fitted effect of over 70% in size; also: potency is read from the fitted curve at half-maximal effect
Method in brief: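 Luciferase-expressing P. falciparum in erythrocytes (2% hematocrit, 0.1% parasitemia) incubated with compound for 96 h at 37 C, 5% CO2, in RPMI 1640 with 0.5% Albumax. Growth inhibition read as decreased luminescence.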

[15] = Quantitative high throughput screen for delayed death inhibitors of the malarial parasite plastid, 48 hour incubation (AID 488752); also: % is scaled to controls: 0 for no effect and ±100 for the full control effect; nearly all actives have a fitted effect of over 65% in size
Method in brief: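 Erythrocytes infected with firefly luciferase-expressing P. falciparum (2% hematocrit, 0.1% parasitemia) cultured with compound for 48 h at 37 C, 5% CO2, in RPMI 1640/0.5% Albumax. Growth inhibition read as loss of luminescence.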

[16] = molecular target: Transient receptor potential cation channel subfamily V member 1 (Homo sapiens) (UniProt Q8NER1); assay: HTS Assay for Compounds that Act as Enhancers of the Vanilloid Receptor 1 (AID 488979); also: 0% is about no effect
Method in brief: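 TRPV1 cells loaded with Fluo-8 calcium dye; compound added and Ca2+ signal (ex 480/em 520 nm) followed 3 min, then capsaicin at EC20 added and read 2 more min to detect enhancement.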

[17] = molecular target: Thyrotropin receptor (Homo sapiens) (UniProt P16473); assay: qHTS Assay for Antagonists of the Thyroid Stimulating Hormone Receptor (AID 488980); also: 0% is about no effect
Method in brief: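 Inhibition of cAMP raised by EC80 TSH (4 nM final) was read by HTRF, with lysate cAMP competing against cAMP-d2 for cryptate antibody after 30 min at room temperature. The cells were transfected HEK293 held in phosphodiesterase inhibitor RO 20-1724 at 70 uM.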

[18] = molecular target: Galactokinase (Homo sapiens) (UniProt P51570); assay: qHTS Validation Assay for Inhibitors of Human Galactokinase (GALK) (AID 493189); also: 0% is about no effect
Method in brief: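 Inhibition was measured as remaining ATP, detected by luciferase luminescence after a 1 h room-temperature reaction. Final conditions: 5 nM GALK, 100 uM galactose, 35 uM ATP, pH 8.0 HEPES buffer.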

[19] = Validation screen for small molecules that induce DNA re-replication in SW480 colon adenocarcinoma cells (AID 504364); also: 0% is about no effect
Method in brief: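 SW480 cells (250/well) exposed 48 h at 37 C, 5% CO2, then Hoechst-stained 40 min. Nuclear DNA content imaged by fluorescence scanning (405 nm excitation, 500-530 nm emission); re-replication scored as increased nuclei with elevated intensity.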

[20] = measured here: PEO1 parental Z-AUC
[21] = measured here: cell count channel max response
[22] = measured here: lipid channel max response

Sequence of Glutathione peroxidase 1 (Homo sapiens) (P07203 whole entry, looked up): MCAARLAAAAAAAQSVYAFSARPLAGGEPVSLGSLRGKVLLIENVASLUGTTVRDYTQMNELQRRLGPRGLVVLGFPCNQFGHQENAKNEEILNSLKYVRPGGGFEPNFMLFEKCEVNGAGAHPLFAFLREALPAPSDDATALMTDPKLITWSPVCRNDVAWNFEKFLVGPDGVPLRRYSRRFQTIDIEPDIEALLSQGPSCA
Sequence of Phospholipid hydroperoxide glutathione peroxidase GPX4 (Homo sapiens) (P36969 whole entry, looked up): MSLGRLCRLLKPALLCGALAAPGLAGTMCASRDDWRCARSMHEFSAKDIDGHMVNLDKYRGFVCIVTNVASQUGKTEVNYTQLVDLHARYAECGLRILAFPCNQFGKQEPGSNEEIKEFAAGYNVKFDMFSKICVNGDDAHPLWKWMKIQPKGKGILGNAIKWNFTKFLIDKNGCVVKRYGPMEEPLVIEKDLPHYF
Sequence of Galactokinase (Homo sapiens) (P51570 whole entry, looked up): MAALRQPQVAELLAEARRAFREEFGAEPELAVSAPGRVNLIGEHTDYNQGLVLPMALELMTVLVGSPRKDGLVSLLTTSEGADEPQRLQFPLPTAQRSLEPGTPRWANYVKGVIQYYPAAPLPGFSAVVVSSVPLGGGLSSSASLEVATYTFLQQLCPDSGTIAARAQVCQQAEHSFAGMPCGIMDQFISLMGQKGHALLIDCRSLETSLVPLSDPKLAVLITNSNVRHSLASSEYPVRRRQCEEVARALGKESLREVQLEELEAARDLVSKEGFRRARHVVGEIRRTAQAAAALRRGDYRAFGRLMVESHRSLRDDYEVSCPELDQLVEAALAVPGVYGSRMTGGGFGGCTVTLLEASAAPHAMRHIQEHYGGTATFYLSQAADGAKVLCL
Sequence of Transient receptor potential cation channel subfamily V member 1 (Homo sapiens) (Q8NER1 whole entry, looked up): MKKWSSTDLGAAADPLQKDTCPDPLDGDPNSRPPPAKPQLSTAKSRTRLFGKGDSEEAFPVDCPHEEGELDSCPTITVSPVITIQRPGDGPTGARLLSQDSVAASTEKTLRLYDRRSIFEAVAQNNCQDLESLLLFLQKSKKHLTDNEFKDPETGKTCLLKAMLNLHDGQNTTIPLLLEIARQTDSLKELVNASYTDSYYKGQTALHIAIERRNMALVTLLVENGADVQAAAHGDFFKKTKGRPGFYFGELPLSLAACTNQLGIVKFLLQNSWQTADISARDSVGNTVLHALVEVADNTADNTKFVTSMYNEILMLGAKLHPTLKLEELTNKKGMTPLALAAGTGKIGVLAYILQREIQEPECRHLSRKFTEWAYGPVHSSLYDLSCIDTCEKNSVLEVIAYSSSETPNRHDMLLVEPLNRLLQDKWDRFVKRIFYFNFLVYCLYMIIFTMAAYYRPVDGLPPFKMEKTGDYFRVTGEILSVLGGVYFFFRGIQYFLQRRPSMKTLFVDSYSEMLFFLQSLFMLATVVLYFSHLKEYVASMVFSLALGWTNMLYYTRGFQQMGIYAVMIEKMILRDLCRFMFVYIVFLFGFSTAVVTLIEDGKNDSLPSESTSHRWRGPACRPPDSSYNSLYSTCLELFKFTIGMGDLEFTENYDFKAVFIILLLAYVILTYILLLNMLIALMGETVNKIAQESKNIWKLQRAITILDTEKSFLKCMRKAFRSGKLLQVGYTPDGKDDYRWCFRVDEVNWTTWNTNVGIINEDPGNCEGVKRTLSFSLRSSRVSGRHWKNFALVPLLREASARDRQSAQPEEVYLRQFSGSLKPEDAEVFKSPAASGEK
Sequence of ATP-dependent DNA helicase Q1 (Homo sapiens) (P46063 whole entry, looked up): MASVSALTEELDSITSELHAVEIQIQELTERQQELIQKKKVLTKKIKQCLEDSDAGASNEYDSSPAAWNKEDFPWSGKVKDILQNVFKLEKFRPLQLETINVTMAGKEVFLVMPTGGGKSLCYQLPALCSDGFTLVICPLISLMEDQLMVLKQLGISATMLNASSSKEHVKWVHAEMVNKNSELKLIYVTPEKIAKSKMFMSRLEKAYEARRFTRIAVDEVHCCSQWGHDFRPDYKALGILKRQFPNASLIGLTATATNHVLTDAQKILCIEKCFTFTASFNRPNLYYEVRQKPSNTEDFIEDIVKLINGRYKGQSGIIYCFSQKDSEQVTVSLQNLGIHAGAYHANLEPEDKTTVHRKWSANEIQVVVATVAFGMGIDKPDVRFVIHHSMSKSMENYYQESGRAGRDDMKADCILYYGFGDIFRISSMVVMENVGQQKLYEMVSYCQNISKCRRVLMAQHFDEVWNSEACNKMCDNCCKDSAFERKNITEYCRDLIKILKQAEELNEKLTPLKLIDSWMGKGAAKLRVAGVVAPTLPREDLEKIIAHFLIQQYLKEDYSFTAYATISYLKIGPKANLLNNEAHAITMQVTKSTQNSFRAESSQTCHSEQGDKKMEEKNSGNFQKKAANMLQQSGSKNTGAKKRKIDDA
Sequence of Thyrotropin receptor (Homo sapiens) (P16473 whole entry, looked up): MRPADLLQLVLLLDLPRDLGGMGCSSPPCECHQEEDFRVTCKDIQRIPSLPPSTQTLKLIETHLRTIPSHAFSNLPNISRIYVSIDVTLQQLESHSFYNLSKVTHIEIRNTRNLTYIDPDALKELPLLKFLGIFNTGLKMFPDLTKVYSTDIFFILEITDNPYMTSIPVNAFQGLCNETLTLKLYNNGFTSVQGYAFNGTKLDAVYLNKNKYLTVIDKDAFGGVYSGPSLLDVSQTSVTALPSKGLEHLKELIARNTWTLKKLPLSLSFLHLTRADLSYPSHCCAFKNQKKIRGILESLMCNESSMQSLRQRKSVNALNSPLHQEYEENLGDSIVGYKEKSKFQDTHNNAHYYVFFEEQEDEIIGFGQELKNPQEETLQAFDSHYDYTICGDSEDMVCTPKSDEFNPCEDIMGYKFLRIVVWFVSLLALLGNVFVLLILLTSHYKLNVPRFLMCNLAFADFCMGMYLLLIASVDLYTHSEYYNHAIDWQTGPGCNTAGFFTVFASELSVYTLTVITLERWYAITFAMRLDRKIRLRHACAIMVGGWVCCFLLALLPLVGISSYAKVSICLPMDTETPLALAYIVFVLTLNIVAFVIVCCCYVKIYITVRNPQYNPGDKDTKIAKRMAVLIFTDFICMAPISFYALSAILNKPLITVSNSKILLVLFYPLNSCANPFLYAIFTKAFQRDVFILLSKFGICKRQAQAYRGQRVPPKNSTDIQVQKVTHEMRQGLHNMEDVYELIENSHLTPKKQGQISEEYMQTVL
Sequence of DNA repair nuclease/redox regulator APEX1 (Homo sapiens) (P27695 whole entry, looked up): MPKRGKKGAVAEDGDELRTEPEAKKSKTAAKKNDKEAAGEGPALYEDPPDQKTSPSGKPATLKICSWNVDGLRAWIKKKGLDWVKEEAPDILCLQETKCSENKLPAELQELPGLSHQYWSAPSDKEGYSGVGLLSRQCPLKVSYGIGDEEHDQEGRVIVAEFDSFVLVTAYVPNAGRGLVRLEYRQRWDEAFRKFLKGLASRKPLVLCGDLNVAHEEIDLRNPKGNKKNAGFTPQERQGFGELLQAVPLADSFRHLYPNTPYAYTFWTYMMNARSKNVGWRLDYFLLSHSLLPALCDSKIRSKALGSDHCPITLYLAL

O=C(/C=C/c1ccc2ccc(C(F)(F)F)cc2n1)c1ccncc1
Potency [1]: 2.35 µM (active)
Potency [2]: 2.09 µM (active)
Potency [3]: inactive
Potency [4]: inactive
Z-AUC [5]: -0.632 (inactive)
Z-AUC [5, 20]: -0.753
Z-AUC ([5]; measured here: PEO4 Z-AUC): -0.961
Potency ([6]; HiBiT): 4.43 µM (active)

C=CCN(/C=C1\C(=O)O[C@@H](COC)[C@]2(C)C1=C(O)C(=O)C1=C2[C@@H](OC(C)=O)C[C@]2(C)C(=O)CC[C@H]12)CC=C
Potency [1]: 10.5 µM (active)
Potency [2]: 8.33 µM (active)
Potency [4]: inactive
Z-AUC [5]: -0.265 (inactive)
Z-AUC [5, 20]: 0.0227
Z-AUC ([5]; measured here: PEO4 Z-AUC): 0.306
activity change, negative = inhibition ([6]; HiBiT): -5.45% (inactive)

O=C1NC(=O)[C@@H](c2c[nH]c3ccccc23)[C@H]1c1cn2c3c(cccc13)CCC2
Potency [1]: 1.18 µM (active)
Potency [2]: 0.934 µM (active)
Potency [3]: inactive
Z-AUC [5]: -1.13 (inactive)
Z-AUC [5, 20]: -0.673
Z-AUC ([5]; measured here: PEO4 Z-AUC): -0.711
activity change, negative = inhibition ([6]; Viability): -10.9% (inactive)

CCc1cnn2c(NCc3ccc[n+]([O-])c3)cc(N3CCCC[C@H]3CCO)nc12
Potency [1]: 0.0372 µM (active)
Potency [2]: 0.0372 µM (active)
Potency [3]: inactive
Potency [4]: inactive
Potency [5]: 0.245 µM (active)
Z-AUC [5, 20]: -2.15
Z-AUC ([5]; measured here: PEO4 Z-AUC): -1.73
activity change, negative = inhibition ([6]; Viability): 5.42% (inactive)

CNc1nc(-c2ccc3c(N)n[nH]c3c2)cc(N2C[C@@H](C(=O)NC3CCCCC3)CC[C@H]2C)n1
Potency [1]: 0.525 µM (active)
Potency [2]: 0.833 µM (active)
Potency [3]: inactive
Potency [4]: inactive
Z-AUC [5]: -1.31 (inactive)
Z-AUC [5, 20]: 0.449
Z-AUC ([5]; measured here: PEO4 Z-AUC): -0.0883
Potency ([6]; HiBiT): 31.3 µM (active)

NCCNC(=O)c1ccc(Cl)cc1
outcome [7]: inactive
activity change, negative = inhibition [8]: -0.17% (inactive) and -0.521% (inactive)
max response [8, 21]: 0.461% and 25.8%
max response [8, 22]: 1.39% and 22.5%
Potency [9]: inactive
Potency [10]: inactive
outcome [11]: inactive
Potency [12]: inactive
outcome [13]: inactive
Potency [14]: inactive
Potency [15]: inactive
outcome [16]: inactive
outcome [17]: inactive
outcome [18]: inactive
outcome [19]: inactive

O=c1cc(N2CCOCC2)oc2c(-c3ccc4c(c3)OCCO4)csc12
Potency [1]: 0.59 µM (active)
Potency [2]: 0.59 µM (active)
Potency [3]: inactive
Potency [4]: inactive
Z-AUC [5]: -0.839 (inactive)
Z-AUC [5, 20]: -0.602
Z-AUC ([5]; measured here: PEO4 Z-AUC): -0.553
Potency ([6]; HiBiT): 14 µM (active)

N=C(N)SCCc1cccc(CCSC(=N)N)c1
outcome [7]: inactive
activity change, negative = inhibition [8]: 1.43% (inactive)
max response [8, 21]: -17.4%
max response [8, 22]: -13.1%
Potency [9]: inactive
Potency [10]: inactive
outcome [11]: inactive
Potency [12]: inactive
outcome [13]: inactive
Potency [14]: 13.1 µM (active)
outcome [16]: inactive
outcome [17]: inactive
outcome [18]: inactive
outcome [19]: inactive

CCN(CC)CCNC(=O)c1c(C)[nH]c(/C=C2/C(=O)Nc3ccc(-c4csc(-c5ccccc5)n4)cc32)c1C
Potency [1]: 7.42 µM (active)
Potency [2]: 5.9 µM (active)
Potency [3]: inactive
Potency [4]: inactive
Z-AUC [5]: 0.984 (inactive)
Z-AUC [5, 20]: 0.413
Z-AUC ([5]; measured here: PEO4 Z-AUC): -0.34
Potency ([6]; Viability): 24.9 µM (active)

Cc1c(C(=O)Nc2ccc(Oc3ccnc4[nH]cc(-c5ccccc5)c34)c(F)c2)c(=O)n(-c2ccc(F)cc2)n1C
Potency [2]: 1.86 µM (active)
Potency [3]: inactive
Potency [4]: inactive
Z-AUC [5]: 0.886 (inactive)
Z-AUC [5, 20]: 0.825
Z-AUC ([5]; measured here: PEO4 Z-AUC): 0.513
activity change, negative = inhibition ([6]; Viability): -7.02% (inactive)

Cc1[nH]c(/C=C2\C(=O)Nc3ccc(S(=O)(=O)Cc4c(Cl)cccc4Cl)cc32)c(C)c1C(=O)N1CCC[C@@H]1CN1CCCC1
Potency [1]: 6.61 µM (active)
Potency [2]: 5.25 µM (active)
Potency [3]: inactive
Potency [4]: inactive
Potency ([6]; HiBiT): 22.2 µM (active)

CCCc1cc(C(=O)N[C@H](Cc2ccc(-c3cccc(OC(F)(F)F)c3)nc2)C(=O)N[C@@H]2CCNC2)sc1C
Potency [1]: 6.61 µM (active)
Potency [2]: 5.9 µM (active)
Potency [3]: inactive
Z-AUC [5]: -0.805 (inactive)
Z-AUC [5, 20]: -0.801
Z-AUC ([5]; measured here: PEO4 Z-AUC): -0.851
Potency ([6]; Viability): 35.2 µM (active)
